Active and inactive are the calls of the source.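 Rule for the calls, unless noted: active = visually confirmed hit in the image check and inhibition above 20%; inconclusive = visually confirmed hit but inhibition not above 20%; inactive = no visual hit in the image check.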
Tests used:
[1] = inhibitors of TNFa-induced NFkB p65 translocation, primary screen, imaging, HUVEC, MLSMR starter and 10KST1 sets (AID 438;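 active = inhibition above 20% together with a positive visual image hit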;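 note: compound added about 3h40 before a 20 min TNFalpha stimulation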;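 for inhibition: signal is the nuclear over cytoplasmic p65 intensity ratio per well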); details: HUVEC TNFa-induced p65 nuclear translocation; cell count: measured here: nuclei count (cytotoxicity indicator), at 2.08 µM; inhibition: at 2 µM, stronger effect = higher value, 0% TNFa-plus-vehicle, 100% no-TNFa wells
[2] = reduction of polyQ htt aggregates in cells – imaging, exon1htt(103Q)mCFP cells, high-content imaging, primary screen (AID 483;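 active = visual image review flags a hit and inhibition of aggregation exceeds 20%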;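 note: compound exposure lasted 3 days before fixation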;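 for nuclei count: percent of the per-plate median nuclei count of sample wells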); details: exon1htt(103Q)mCFP cell line, aggregate imaging, at 2 µM; inhibition of aggregation: stronger effect = higher value; nuclei count: measured here: cell count, toxicity
[3] = endothelial E-selectin expression blockers – imaging, HUVEC, immunofluorescence, MLSMR starter and 10KST1 sets, primary screen (AID 487); details: HUVEC TNFalpha-induced E-selectin immunofluorescence imaging, at 2 µM; inhibition: stronger effect = higher value; nuclei count: measured here: cell number, toxicity;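 for inhibition: signal is fraction of cell area covered by stained E-selectin grains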;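 for nuclei count: 100% = median nuclei count of all wells on the same plate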
[4] = molecular target: Voltage-gated potassium channel subunit beta-2 (Rattus norvegicus) (UniProt P62483); assay: inhibitors of rat Kvbeta2 reductase activity – biochemical, NADPH fluorescence, primary screen (AID 622;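 active = fluorescence slope higher than the sample average by over 3 SD, cut at about -0.22 in these data, passing the limit was not always enough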;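 note: slope of raw intensity against log time taken from 70 to 1610 s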); details: recombinant KvBeta, 4-cyanobenzaldehyde reduction, at 10 µM, stronger effect = higher value
Voltage-gated potassium channel subunit beta-2 (Rattus norvegicus), sequence (P62483 whole entry, looked up): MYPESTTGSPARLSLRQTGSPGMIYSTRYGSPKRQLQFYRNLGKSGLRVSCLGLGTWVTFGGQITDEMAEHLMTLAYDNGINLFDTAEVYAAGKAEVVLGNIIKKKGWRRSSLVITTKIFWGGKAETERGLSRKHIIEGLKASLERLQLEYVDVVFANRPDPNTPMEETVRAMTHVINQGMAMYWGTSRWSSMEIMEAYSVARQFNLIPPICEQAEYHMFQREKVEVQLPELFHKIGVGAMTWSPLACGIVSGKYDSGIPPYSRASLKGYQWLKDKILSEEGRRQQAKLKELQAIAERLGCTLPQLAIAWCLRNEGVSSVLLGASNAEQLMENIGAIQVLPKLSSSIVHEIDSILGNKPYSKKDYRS

[5] = molecular target: Voltage-gated potassium channel subunit beta-2 (Rattus norvegicus) (UniProt P62483); assay: enhancers of rat Kvbeta2 NADPH turnover – biochemical, NADPH fluorescence, primary screen (AID 623;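 active = NADPH fluorescence slope more negative than the mean of all samples by about 3 SD, 99.7% confidence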;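 note: fluorescence intensity change per second fitted from 20 to 320 s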); details: Recombinant KvBeta, NADPH fluorescence decrease slope, 10 min; at 10 µM; stronger effect = lower value
[6] = molecular target: Alpha-2C adrenergic receptor (Homo sapiens) (UniProt P18825); assay: compounds altering alpha2C-coupled GIRK flux – cell-based, HEK293 alpha2C/GIRK1/2, thallium flux, primary screen (AID 624;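 active = fluorescence slope after compound addition differing from the mean of all screened samples at 99.7% confidence, in either direction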;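 note: slope of fluorescence ratio to pre-addition baseline per second over 15 to 24 s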); details: thallium flux BTC fluorescence, at 10 µM, actives lie on both sides
Alpha-2C adrenergic receptor (Homo sapiens), sequence (P18825 whole entry, looked up): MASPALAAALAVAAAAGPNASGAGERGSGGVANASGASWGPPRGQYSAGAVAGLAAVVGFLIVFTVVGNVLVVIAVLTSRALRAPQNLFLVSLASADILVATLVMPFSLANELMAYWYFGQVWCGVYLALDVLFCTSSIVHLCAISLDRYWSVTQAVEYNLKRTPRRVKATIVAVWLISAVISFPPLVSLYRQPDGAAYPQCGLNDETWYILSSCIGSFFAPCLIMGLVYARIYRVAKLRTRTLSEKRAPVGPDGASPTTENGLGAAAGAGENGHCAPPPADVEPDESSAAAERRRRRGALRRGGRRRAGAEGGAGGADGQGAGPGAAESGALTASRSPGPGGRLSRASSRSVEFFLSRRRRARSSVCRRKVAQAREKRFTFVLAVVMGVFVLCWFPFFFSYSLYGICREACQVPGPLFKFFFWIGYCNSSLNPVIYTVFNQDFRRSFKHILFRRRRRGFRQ

[7] = blockers of RIG-like receptor reporter activation – cell-based, Sendai virus stimulus, luciferase, 10K MLSCN set, TLR/RLR signaling modifier project, primary screen (AID 602276;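 active = inhibition at or above 50% at 10 µM; inactive = inhibition below 50%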;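 note: firefly luciferase from ISG56 promoter only with Renilla not read in this screen; 0% = Sendai virus plus DMSO and 100% = medium plus DMSO without virus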); details: HEK293 RL24 IRF3 luciferase reporter, at 10 µM, stronger effect = higher value
[8] = TLR3 IRF3 reporter activation blockers – cell-based, poly I:C stimulus, luciferase, 10K MLSCN set, primary screen (AID 602277;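 active = inhibition of the reporter signal at or above 50%; inactive = inhibition below 50%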); details: HEK293-TLR3 RL24 IRF3 luciferase reporter, at 10 µM, stronger effect = higher value

Compound	cell count [1]	inhibition [1]	inhibition of aggregation [2]	nuclei count [2] [%]	inhibition [3]	nuclei count [3] [%]	fluorescence slope [4]	NADPH fluorescence slope [5]	slope [6]	inhibition [7]	inhibition [8]
O=C(c1ccc(Br)o1)N(c1ccc(Br)cc1)C1C=CS(=O)(=O)C1 (stereo not given)	553	-21.1% (inactive)	4.2% (inactive)	108	-74.4% (inactive)	121	-0.377 (inactive)	3.2e-05 (inactive)	0.00592 (inactive)	-8.65% (inactive)	-3.46% (inactive)
O=C(NCC1CCCO1)C1CCCN(S(=O)(=O)c2cccc3nsnc23)C1 (stereo not given)	801	-1.6% (inactive)	30.3% (inactive)	122	-30.2% (inactive)	114	-0.434 (inactive)	6e-05 (inactive)	0.00536 (inactive)	0.526% (inactive)	-1.36% (inactive)
O=C(Nc1ccc2c(c1)OCO2)c1ccc(CN2CCOCC2)cc1	361	-5.1% (inactive)	-32% (inactive)	110	-117% (inactive)	122	-0.491 (inactive)	-3.3e-05 (inactive)	0.00498 (inactive)	-25.7% (inactive)	-76.1% (inactive)
COc1cc2c(cc1OC)C(C)N(C(=O)Cn1ncc3c1-c1ccccc1OC3)CC2 (stereo not given)	697	-4.8% (inactive)	-21.5% (inactive)	114	-39.6% (inactive)	117	-0.587 (inactive)	-3.4e-05 (inactive)	0.008 (inactive)	7.96% (inactive)	17.3% (inactive)
CCOC(=O)c1ccccc1NC(=O)N1CCn2c(C)ccc2C1CC (stereo not given)	383	2.8% (inactive)	-42% (inactive)	105	-50.1% (inactive)	110	-0.579 (inactive)	-3.2e-05 (inactive)	0.00545 (inactive)	-0.392% (inactive)	8.3% (inactive)
Nc1nnc(SCc2cc3c(cc2Cl)OCO3)s1	379	7.6% (inactive)	-3.1% (inactive)	110	-30.6% (inactive)	111	-0.477 (inactive)	-6.6e-05 (inactive)	0.00689 (inactive)	0.13% (inactive)	9.87% (inactive)
CCOC(=O)Cn1nc(-c2ccc(Cl)cc2)cc1N	285	15.6% (inactive)	-12% (inactive)	99.9	-2.9% (inactive)	111	-0.501 (inactive)	-8.2e-05 (inactive)	0.00497 (inactive)	-5.22% (inactive)	-25.8% (inactive)
O=C(COC(=O)c1cccc(S(=O)(=O)N2CCc3ccccc32)c1)NC1CCS(=O)(=O)C1 (stereo not given)	611	8.9% (inactive)	-6.2% (inactive)	125	-104% (inactive)	111	-0.283 (inactive)	-7.3e-05 (inactive)	0.00577 (inactive)	3.1% (inactive)	12.9% (inactive)
COc1cccc(C(=O)OCn2nnc3ccccc3c2=O)c1OC	750	-25% (inactive)	21% (inactive)	99.5	-17.8% (inactive)	103	-0.441 (inactive)	-2.9e-05 (inactive)	0.00547 (inactive)	11.8% (inactive)	28.8% (inactive)
O=C(CCN1C(=O)C2C3C=CC(C3)C2C1=O)NCCc1ccccc1Cl (stereo not given)	408	10.7% (inactive)	-1.6% (inactive)	103	-111% (inactive)	99.4	-0.498 (inactive)	-2.1e-05 (inactive)	0.00634 (inactive)	-11.5% (inactive)	-13.2% (inactive)
O=C(Cn1nc(Cc2ccncc2)c2ccccc2c1=O)N1CCN(C(=O)c2ccco2)CC1	780	-7.3% (inactive)	-29.3% (inactive)	110	-15.2% (inactive)	112	-0.58 (inactive)	-2.7e-05 (inactive)	0.0062 (inactive)	-0.346% (inactive)	21.1% (inactive)
O=C(CSc1nnc(-c2ccccc2Br)o1)Nc1cccc2ccccc12	541	-12.1% (inactive)	16.2% (inactive)	81.3	33.7% (inactive)	65.3	-0.546 (inactive)	2.3e-05 (inactive)	0.00661 (inactive)	1.31% (inactive)	-12.6% (inactive)
Cc1nc2ncnn2c(Nc2ccc3c(c2)OCCO3)c1C	233	-9.3% (inactive)	1.4% (inactive)	87.4	-57.1% (inactive)	97.7	-0.614 (inactive)	-4.3e-05 (inactive)	0.00442 (inactive)	9.15% (inactive)	-0.101% (inactive)
CCNc1nc(N2CCOCC2)nc(N(c2ccccc2)c2ccccc2)n1	324	8.2% (inactive)	-29.1% (inactive)	93.3	-3.9% (inactive)	101	-0.388 (inactive)	-5.9e-05 (inactive)	0.00355 (inactive)	9.87% (inactive)	28.5% (inactive)
COc1ccc(N2Cc3ccccc3C2)cc1Cl	579	-12.3% (inactive)	-13.8% (inactive)	84	-2% (inactive)	98.5	-0.527 (inactive)	-2.4e-05 (inactive)	0.00436 (inactive)	-31.1% (inactive)	-55.5% (inactive)
Cc1ccc(N2CCN(CCc3nc4cc(NS(C)(=O)=O)ccc4n3C)CC2)cc1	322	7% (inactive)	2% (inactive)	90.6	21.6% (inactive)	122	-0.531 (inactive)	-3.7e-05 (inactive)	0.00789 (inactive)	-11.6% (inactive)	-19.7% (inactive)
COc1ccc(NC(=O)Nc2ccc(C)cc2OC(F)F)cc1OC	335	-6.5% (inactive)	6.2% (inactive)	91.2	-38.2% (inactive)	94.2	-0.422 (inactive)	-5.1e-05 (inactive)	0.00406 (inactive)	1.59% (inactive)	-6.11% (inactive)
Cc1ccc(-n2c(Cn3cnc4ccccc43)nnc2SCC(=O)O)cc1	610	-9.8% (inactive)	-19.4% (inactive)	108	-26.2% (inactive)	110	-0.437 (inactive)	1.2e-06 (inactive)	0.00571 (inactive)	15.2% (inactive)	21.8% (inactive)
O=C(O)c1cc(Cl)c(Cl)cc1C(=O)N1CCCC1	291	0% (inactive)	14.8% (inactive)	88.1	7% (inactive)	104	-0.311 (inactive)	4.1e-07 (inactive)	0.00644 (inactive)	9.27% (inactive)	22.8% (inactive)
COCCOC(=O)c1c(C)oc2ccc(NS(=O)(=O)c3ccc(F)cc3)cc12	381	2.5% (inactive)	4.7% (inactive)	123	30.2% (inactive)	93	-0.613 (inactive)	2.2e-06 (inactive)	0.00626 (inactive)	14.6% (inactive)	25.3% (inactive)
CCOc1ccc(-c2cn(S(=O)(=O)c3cccc4nsnc34)nc2N)cc1	316	-6.1% (inactive)	8% (inactive)	107	-29.1% (inactive)	66.8	-0.484 (inactive)	-3.8e-05 (inactive)	0.00478 (inactive)	10.6% (inactive)	28.6% (inactive)
Cc1ccc(-n2nnnc2SCC(=O)c2cc(C)n(CC3CCCO3)c2C)cc1 (stereo not given)	452	6.3% (inactive)	-11.9% (inactive)	102	-52.2% (inactive)	121	-0.437 (inactive)	3.2e-05 (inactive)	0.00567 (inactive)	15.1% (inactive)	-0.555% (inactive)
O=C(c1cccnc1)N1CCN(Cc2ccc3c(c2)OCO3)CC1	64	11% (inactive)	-2.8% (inactive)	88.3	29.2% (inactive)	87.6	-0.411 (inactive)	-5.6e-05 (inactive)	0.00498 (inactive)	14.2% (inactive)	13.5% (inactive)
CCOc1ccc(N(CC)C(=O)COc2cc(=O)n(C)c3ccccc23)cc1	622	16.5% (inactive)	-19.7% (inactive)	101	-47.3% (inactive)	118	-0.516 (inactive)	7.5e-06 (inactive)	0.0065 (inactive)	12.4% (inactive)	29.8% (inactive)
CCOC(=O)c1cn(CC)c2cc(N3CCOCC3)c(F)cc2c1=O	249	-5.5% (inactive)	4.6% (inactive)	72.9	-45.9% (inactive)	114	-0.592 (inactive)	-1e-05 (inactive)	0.00553 (inactive)	3.57% (inactive)	10.9% (inactive)
